Source: PubChem (Broad Institute)
C2C12 statin: protects C2C12 myotubes from simvastatin toxicity; ATP luminescence, 48 h; scaled: DMSO 0, geranylgeraniol control 100; rescue of ATP level, % at 7.49 µM; 330,000 compounds, 0.78% hits; AID 602340;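 active = mean ATP rescue above about 67%, or every replicate alone reaching that limit, limit read from the data, passing the limit was not always enough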;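 also: myotubes were challenged with 10 µM simvastatin during compound exposure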
ARNT TACC3 PPI: disrupts binding between human ARNT and TACC3 | Q9Y6A5 | AlphaScreen His-ARNT PAS-B/GST-TACC3 binding, luminescence; TACC3 fragment carries E629A point mutation | inhibition, % at 9.99 µM | 390,000 compounds, 0.66% hits | AID 623870;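 active = mean inhibition of replicates at least 50% and at least half of replicates each reaching 50%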;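 also: 0% = complete ARNT plus TACC3 wells and 100% = ARNT alone without TACC3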
PglD DTNB: inhibitors of Campylobacter jejuni PglD acetyltransferase | purified PglD enzyme, DTNB colorimetric CoA detection | inhibition, % at 12.5 µM | 360,000 compounds, 0.098% hits; in the data active = inhibition above about 16%, passing the limit was not always enough
F508del corr: correctors of CFTR F508del function in bronchial epithelial cells | CFBE cells, YFP halide quenching; stimulated with forskolin plus potentiator P3; % fluorescence drop versus neutral controls | activity (quench increase), % at 7.58 µM | 350,000 compounds, 0.36% hits;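 active = mean added fluorescence quench of at least 8% versus neutral control, with both replicates also reaching 8%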;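 also: cells transiently co-express mutant CFTR-F508del with the halide-sensitive YFP; corrector assay measuring rescue of mutant channel to the surface after 24 h compound exposure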
* = called active by the depositor; · = no result shown; + = active, no number. Shown are actives, neighbours in structure and some others; about 1.4% of the full set was active somewhere.

SMILES | C2C12 statin | ARNT TACC3 PPI | PglD DTNB | F508del corr
CCN1C(=O)/C(=C2\C=Cc3cc(C)ccc3N2CC)OC1=S | 2 | 5 | -3 | ·
Cc1ccc(NS(=O)(=O)c2cccc3nsnc23)cc1C | 1 | 2 | -2 | 2
N#C[C@H]1[C@@H](c2ccccc2-c2ccccc2F)[C@@H](CO)N1C(=O)C1CC1 | · | · | · | 0
Nc1ccn(CC(=O)N[C@H](CO)Cc2c[nH]c3ccccc23)c(=O)n1 | 124* | -3 | -5 | -4
CC(=O)N1Cc2cc(C(=O)NCc3cccc(F)c3)nc(-c3cccc(C4=CCCC4)c3)c2[C@@H]1CCO | · | · | · | 0
COc1ccc(NC(=O)CN2c3cccc4cccc(c34)S2(=O)=O)cc1 | 99* | · | 4 | ·
CCOC(=O)c1c(C)sc2c1N(C(=O)CN(CC)CC)c1cc(Cl)ccc1S2 | 115* | 11 | -15 | ·
CCOC(=O)/C(N=Nc1c(C)n(C)n(-c2ccccc2)c1=O)=C(\C)O | · | 72* | · | ·
COc1cc(C(=O)O)nc2ccccc12 | 19 | 58* | -4 | ·
OCCCNc1nc(-c2ccc(Cl)cc2)nnc1-c1ccccc1 | -17 | -10 | 6 | ·
COc1ccccc1CNC(=O)C[C@H]1C[C@@H]2c3cc(NC(=O)Nc4ccccc4F)ccc3O[C@@H]2[C@@H](CO)O1 | -4 | 0 | -2 | 1
C[C@H]1CN([C@@H](C)CO)C(=O)c2cc(NS(=O)(=O)c3ccc(F)cc3)ccc2O[C@@H]1CN(C)Cc1ccc(C(=O)O)cc1 | · | -7 | 3 | -2
C=CCOc1ccc(Br)cc1/C=N/O | 126* | -5 | 8 | ·
O=C(NCC[C@@H]1CC[C@@H](NC(=O)c2ccccc2F)[C@@H](CO)O1)c1ccc2c(c1)OCO2 | 5 | -16 | 2 | 0
Cc1ccc(S(=O)(=O)NCCCNS(=O)(=O)c2ccc(C)cc2)cc1 | 0 | · | 3 | 20*
C[C@@H]1CN([C@@H](C)CO)C(=O)c2cc(NC(=O)C3CC3)ccc2O[C@@H]1CN(C)CC1CC1 | -1 | -7 | 8 | 2
COc1ccc(/C(=N/Nc2ncnc3ccccc23)C(=O)O)cc1 | 8 | 60* | 2 | 3
O=C(CSc1cccc2cccnc12)Nc1ccccc1F | 2 | 59* | -4 | -1
COc1ccccc1CN1C[C@H](C)[C@@H](OC)CN(C)C(=O)c2ccc(NC(C)=O)cc2OC[C@H]1C | -6 | -8 | 1 | 1
CC(C)CC(C(=O)Nc1oc(-c2ccco2)c(-c2ccco2)c1C#N)N1C(=O)c2ccccc2C1=O (configuration not stated) | 117* | · | -1 | ·
C[C@H]1CN([C@@H](C)CO)C(=O)Cc2cc(NC(=O)Cn3cnnn3)ccc2O[C@H]1CN(C)S(=O)(=O)c1ccc(Cl)cc1 | -32 | -4 | 1 | 3
COc1ccc(C(=O)Nc2ccc(/C(C)=N/NC(=O)c3ccncc3)cc2)cc1 | -5 | -2 | 0 | -1
N#C/C(=C/c1ccc(N2CCCCC2)o1)C(=O)Nc1ccc2ccccc2c1 | · | · | · | 9.6*
COc1cccc(C#Cc2ccc([C@H]3[C@H]4CN(C(C)=O)CC(=O)N4[C@H]3CO)cc2)c1 | · | · | · | 1
O=C(/C=C/c1c(F)cccc1Cl)c1ccc(F)cc1 | 129* | -12 | -4 | ·
SMILES | C2C12 statin | ARNT TACC3 PPI | PglD DTNB | F508del corr
O=C(N[C@@H]1CC[C@@H](CCn2cc(C3CCCC3)nn2)O[C@H]1CO)c1cccnc1 | · | · | · | 2
C/C(=N\NC(=O)COc1ccccc1-c1ccccc1)c1ccccn1 | 1 | 8.8* | -1 | -3
COc1ccc(C2NC(=S)NC3=C2N2CCC3CC2)cc1 (configuration not stated) | · | + | · | -1
Cc1ccc(-c2ccc3c(c2)O[C@@H](CN(C)C(=O)Nc2ccc(F)cc2)[C@@H](C)CN([C@H](C)CO)S3(=O)=O)cc1 | -67 | 8 | 2 | 8.5*
COc1cc(-c2nc3ccc4ccccc4c3c3c2CCC3)cc(OC)c1O | · | -8 | · | ·
CN1C(=O)c2cc(NC(=O)c3ccc(Cl)cc3)ccc2OC[C@H]2O[C@@H](CC(=O)O)CC[C@H]21 | 16 | -1 | -1 | -3
COc1cccc(NC(=O)CN2C(=O)NC3(CCCCCC3)C2=O)c1 | 11 | 12 | 2 | 8.8*
COC(=O)C[C@H]1CC[C@@H]2[C@@H](COc3ccc(NC(=O)c4cc(C)on4)cc3C(=O)N2C)O1 | 3 | 9 | 7 | -3
COc1ccc2c3c([nH]c2c1)[C@@H](CO)N(C(=O)C1CCCC1)CC31CN(C)C1 | · | · | · | 0
COc1ccc(NC(=O)Nc2ccc3c(c2)C(=O)N([C@H](C)CO)C[C@@H](C)[C@H](CN(C)S(=O)(=O)c2ccc(Cl)cc2)OCCCC[C@H](C)O3)cc1 | · | -1 | -3 | -3
C=C(C)C1CC=C(C)/C(=N/NC(=O)c2ccc(NC(=O)CC)cc2)C1 (configuration not stated) | 119* | -10 | 3 | 3
COc1ccccc1NC(=O)NCCCN1CCN(c2cccc(Cl)c2)CC1 | -1 | 48* | -1 | 2
O=C(COc1ccccc1)Nc1nnc(-c2ccccc2)o1 | 23 | 93* | 2 | 1
O=C(Nc1ccc(S(=O)(=O)N2CCC(C(=O)NC3CCCCC3)CC2)cc1)c1ccco1 | 179* | 0 | 2 | ·
C[C@H](CO)N1C[C@H](C)[C@@H](CN(C)Cc2ccc(-c3ccccc3)cc2)Oc2ccc(NS(C)(=O)=O)cc2CC1=O | 29 | 11 | 5 | 0
C[C@@H]1CN([C@@H](C)CO)C(=O)c2cc(NC(=O)CCCCCC(=O)Nc3ccccc3N)ccc2O[C@H]1CN(C)C(=O)Nc1cccc2ccccc12 | · | · | · | 0
O=C(NC1CCCC1)N1CCCCN2[C@H](C1)[C@H](c1ccc(/C=C/c3ccccc3)cc1)[C@@H]2CO | -5 | 18 | -2 | -1
COc1ccc2c3c([nH]c2c1)[C@H](CO)N(Cc1cc(F)ccc1F)CC31CN(C(C)=O)C1 | · | · | · | -2
CCOC(=O)C1C(c2cccc(F)c2)NC(=S)NC1(O)C(F)(F)F (configuration not stated) | 98* | -2 | 3 | ·
CCC(=O)N1[C@H](CO)[C@H](c2ccc(-c3ccccc3)cc2)[C@H]1CN(CC)C(C)=O | 14 | -5 | 0 | 1
C[C@H]1CN([C@@H](C)CO)S(=O)(=O)c2ccc(C#CC3CC3)cc2O[C@H]1CN(C)C(=O)Nc1cc(F)ccc1F | 90* | · | · | 1
CCC(=O)Nc1ccc2c(c1)C(=O)N(C)C[C@H](OC)[C@@H](C)CN(Cc1ccccc1)[C@H](C)CO2 | -5 | · | 1 | -1
